DNA Pol III inh: blocks replication by bacterial DNA polymerase III holoenzyme. Potency, µM (highest dose often 57.1 µM), for the others: top-dose activity change, negative = inhibition. reconstituted DNA polymerase III holoenzyme replication, biochemical. 0.25% of 71,000 active. AID 603; further: potency means the concentration at half of the fitted maximal effect; on the % scale 0 is the no-effect control and ±100 the full control effect
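Reconstituted *E. coli* holoenzyme (0.35 nM Pol III, 1 nM beta, 154 nM SSB, 2 nM primase) was preincubated with compound for 15 min at RT. Synthesis on 1.4 nM ssM13Gori ran 35 min, then was stopped with PicoGreen/EDTA and read as dsDNA fluorescence.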
Tau filament bind: tau filament binding; 2% of 71,000 active; AID 596; P10636; recombinant tau filaments, thioflavin S fluorescence, 15 h; filaments grown with octadecylsulfate alongside compound; Potency, µM (titrated, usually from 57.1 µM), inactives show top-dose activity change, negative = inhibition;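 further: potency means the concentration at half of the fitted maximal effect; on the % scale 0 is the no-effect control and ±100 the full control effect; actives lower thioflavin S fluorescence by blocking filaments or displacing dye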
Target sequence (P10636 whole entry, looked up): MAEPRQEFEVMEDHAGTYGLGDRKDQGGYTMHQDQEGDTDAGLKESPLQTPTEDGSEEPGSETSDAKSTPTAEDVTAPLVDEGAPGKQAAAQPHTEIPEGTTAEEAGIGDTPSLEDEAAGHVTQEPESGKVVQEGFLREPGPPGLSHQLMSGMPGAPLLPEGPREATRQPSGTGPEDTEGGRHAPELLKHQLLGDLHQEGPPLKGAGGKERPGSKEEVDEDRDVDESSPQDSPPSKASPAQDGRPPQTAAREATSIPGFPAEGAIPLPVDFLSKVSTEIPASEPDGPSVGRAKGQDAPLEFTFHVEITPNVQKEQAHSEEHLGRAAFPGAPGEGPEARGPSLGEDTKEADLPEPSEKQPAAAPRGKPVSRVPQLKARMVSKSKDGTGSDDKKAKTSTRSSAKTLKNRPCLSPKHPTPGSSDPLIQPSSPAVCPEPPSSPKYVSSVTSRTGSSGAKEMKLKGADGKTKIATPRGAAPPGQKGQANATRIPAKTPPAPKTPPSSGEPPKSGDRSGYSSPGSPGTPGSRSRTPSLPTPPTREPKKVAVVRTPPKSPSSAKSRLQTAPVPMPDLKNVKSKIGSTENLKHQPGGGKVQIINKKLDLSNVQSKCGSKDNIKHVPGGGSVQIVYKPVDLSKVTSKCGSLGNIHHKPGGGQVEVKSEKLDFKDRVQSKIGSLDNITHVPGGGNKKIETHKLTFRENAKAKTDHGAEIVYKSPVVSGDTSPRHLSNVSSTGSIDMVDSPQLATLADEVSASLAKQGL
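Read-out: ThS fluorescence, 450 nm excitation/510 nm emission; lower signal marks blocked filament formation or displaced dye. Tau at 1 uM with 30 uM ODS, 10 uM ThS, 5 mM DTT, 100 mM NaCl, 10 mM HEPES pH 7.4; 15 h, 37 C.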
GFP derepression: derepresses silenced GFP locus in mouse C127i cells | mouse C127i GFP locus derepression, cytometry, 30 h | AID 597 | Potency, µM (top dose mostly 46.1 µM), inactives show at the highest dose GFP derepression (activation) | 0.09% of 68,000 active; further: % of control where 0% means no effect
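Derepression screen: silenced CMV-GFP reporter in murine C127i cells, 30 h compound incubation at 37 C, washed cells imaged by laser-scanning cytometer to enumerate GFP-expressing objects of 20 to 120 um.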
UbGFP stabilizer: proteasome inhibitors stabilizing ubiquitin-GFP reporter | Ubiquitin-GFP reporter cells, proteasome inhibition, GFP fluorescence; response scale: untreated = 0%, 10 µM MG-132 = 100% | Potency, µM (doses to about 45.9 µM), for the others: at the top dose activation (GFP accumulation), most hits filed as activators | 67,000 tested, under 10 active | AID 526; active means well fitted activation curve with a large enough effect, not every such curve was filed as active; inconclusive means small, poorly fitted or top-dose-only effect, or another doubt; inactive means no such curve, though single readings can be large or run the other way; further: potency means the concentration at half of the fitted maximal effect
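Proteasome block read as GFP accumulation: ubiquitin(G76V)-GFP U2OS cells exposed to compound (2.9 nM–46 uM) for 4 hr at 37 C. Normalization used untreated cells as 0% and 10 uM MG-132 as 100%; concentration-response curves fitted.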
ALOX15 inhib: inhibitors of human 15-lipoxygenase (ALOX15) | purified 15hLO-1, xylenol orange hydroperoxide absorbance | Potency, µM (doses to about 57.1 µM), inactives show at the top dose activity change, negative = inhibition, actives largely listed as inhibitors | 1.4% of 74,000 active; further: potency means the concentration at half of the fitted maximal effect; on the % scale 0 is the no-effect control and ±100 the full control effect; nearly all actives have a fitted effect of over 55% in size
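Readout: Fe(III)-xylenol orange absorbance, 573-to-405 nm ratio as reaction progress. Enzyme 40 nM purified human 15hLO-1, substrate 50 uM arachidonic acid, 6 min RT after 15 min compound preincubation; Hepes pH 7.5 buffer with Triton X-100.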
HBB splicing: alters splicing of the hemoglobin beta chain; HBB splicing reporter cell assay, activation; EGFP reporter with mutant IVS2-654 intron; response scale: normalised to 500 nM splice-correcting PNA; Potency, µM (series often up to 46.1 µM), for inactives: top-dose activation, usual class: activators; 0.06% of 65,000 active; AID 925; further: potency means the concentration at half of the fitted maximal effect; 0% is about no effect
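Compounds were applied for 2 days to HeLa EGFP-654 cells, 500/well in Optimem with 2% FCS. The reporter's EGFP is disrupted by mis-splicing of beta-globin intron IVS2-654. Readout: summed well GFP fluorescence from 488 nm laser scanning; reference was 500 nM antisense […] 654 PNA.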
tau ThS displ: compounds binding human tau filaments, displacing Thioflavin S; AID 911; 40% of 60 active; Potency, µM; shares compounds with Tau filament bind; recombinant tau filaments, Thioflavin S fluorescence displacement; calls by dose curve
aSyn ThS displ: alpha-synuclein fibril binding by ThS displacement | shares compounds with Tau filament bind | recombinant alpha-synuclein fibrils, ThS fluorescence displacement | Potency, µM | 40% of 60 active; calls by dose curve
Abeta ThS displ: displaces Thioflavin S from Abeta1-42 fibrils. shares compounds with Tau filament bind. Abeta1-42 fibrillization, thioflavin S fluorescence, overnight 37 C. Potency, µM. 50% of 60 active. AID 956; calls by dose curve
* hit, by the source's call; [ ] = another dose, or the depositor's remark. Most compounds without a hit are left out; they make up all but 3.2% or so of the library. Unless noted, the call rests on the fitted dose curve; in most records, active means well fitted curve in the direction sought with a large enough effect; inconclusive means small, poorly fitted or top-dose-only effect, or another doubt; inactive means no such curve, though single readings can be large; an effect the other way counts as inactive or inconclusive.

CC1(C)CC(=O)C(C(=O)CCCCC(=O)C2C(=O)CC(C)(C)CC2=O)C(=O)C1 was read as DNA Pol III inh 0.8%, Tau filament bind -35.5%, GFP derepression -2.8%, UbGFP stabilizer -8.7%, ALOX15 inhib 0.1%, HBB splicing -1.1%, tau ThS displ inactive, aSyn ThS displ inactive and Abeta ThS displ inactive.
For COc1ccc2nc(N=Nc3ccc(N(C)C)cc3)sc2c1 the results were tau ThS displ 0.1µM*, aSyn ThS displ inactive and Abeta ThS displ 0.1µM*.
COc1ccc(CNc2nc(-c3ccccc3OC)nc3ccccc23)c(OC)c1 was read as DNA Pol III inh -11.4%, Tau filament bind 70.0%, GFP derepression inconclusive, UbGFP stabilizer -6.6%, ALOX15 inhib -26.1% and HBB splicing -0.3%.
`N#Cc1nc(N2CCCC2)nc(N2CCCC2)n1` gave DNA Pol III inh 0.0%, Tau filament bind 41.3%, GFP derepression 4.1%, UbGFP stabilizer 1.4%, ALOX15 inhib -1.2% and HBB splicing -0.3%.
Clc1nc2ccccc2nc1Cl was read as DNA Pol III inh -0.3%, Tau filament bind -0.5%, ALOX15 inhib -11.8% and HBB splicing 0.5%.
`Cc1cccn2c(=O)c3cc(C(=O)NCCN4CCOCC4)c(=N)n(CCc4ccccc4)c3nc12` gave DNA Pol III inh -28.1%, Tau filament bind 0.501µM*, GFP derepression 7.1%, UbGFP stabilizer 1.6%, ALOX15 inhib -3.9%, HBB splicing 0.9%[9.22 µM], tau ThS displ inactive, aSyn ThS displ inconclusive and Abeta ThS displ inactive.
`c1cc2c3c(cccc3c1)NC1(CCCCCC1)N2` gave DNA Pol III inh -19.5%, Tau filament bind 2.51µM*, GFP derepression 0.0%, UbGFP stabilizer -2.7%, ALOX15 inhib -7.1%, HBB splicing -0.9%, tau ThS displ inconclusive, aSyn ThS displ 6.29µM* and Abeta ThS displ 2.24µM*.
For CCOC(=O)c1c2c(c(=S)n(-c3ccccc3)c1N)CCC2 the results were GFP derepression 0.5%[20.6 µM].
`Cc1cc(C)c2nc(N3CCCC(C(=O)NCCN4CCOCC4)C3)sc2c1` (stereo unspecified) gave DNA Pol III inh -2.0%, Tau filament bind -34.1%, GFP derepression -2.8%, UbGFP stabilizer 10.9%, ALOX15 inhib 7.8%, HBB splicing -1.4%, tau ThS displ inactive, aSyn ThS displ inactive and Abeta ThS displ inactive.
`C=CCOC(=O)C(C#N)c1nc2ccccc2nc1N1CCN(c2ccccc2OC)CC1` (stereo unspecified) gave DNA Pol III inh -3.0%, Tau filament bind 2.51µM*, GFP derepression 4.3%, UbGFP stabilizer -4.3%, ALOX15 inhib -11.2%, HBB splicing -0.1%[57.5 µM], tau ThS displ 4.01µM*, aSyn ThS displ 1.42µM* and Abeta ThS displ 1.13µM*.
`COc1ccccc1NC(=O)c1ccc(NS(C)(=O)=O)cc1` gave DNA Pol III inh 2.0%, Tau filament bind 6.2%, GFP derepression 0.0%, UbGFP stabilizer -7.7%, ALOX15 inhib -3.1% and HBB splicing -1.3%.
Screening O=C(C1CCCN(S(=O)(=O)c2cccc3nonc23)C1)N1CCC(Cc2ccccc2)CC1 (stereo unspecified) returned DNA Pol III inh 0.3%, Tau filament bind 3.16µM*, GFP derepression 0.0%, UbGFP stabilizer -1.4%, ALOX15 inhib inconclusive, HBB splicing -2.3%, tau ThS displ inconclusive, aSyn ThS displ inactive and Abeta ThS displ inactive.
`COc1cc(OC)c(/C=C2/C(=O)Nc3ccccc32)c(OC)c1` gave DNA Pol III inh -3.0%, Tau filament bind -28.9%, GFP derepression -1.2%, UbGFP stabilizer -2.6%, ALOX15 inhib -6.1%, HBB splicing -1.8%, tau ThS displ inactive, aSyn ThS displ inactive and Abeta ThS displ inactive.
Screening CCOC(=O)C1OC1c1ccccc1 (stereo unspecified) returned DNA Pol III inh -2.9%, Tau filament bind 15.5%, ALOX15 inhib -3.6% and HBB splicing 0.4%.
Screening CC(=O)N[C@@H]1CONC1=O returned DNA Pol III inh -10.7%[11.4 µM], Tau filament bind 4.2%[11.4 µM], GFP derepression -1.1%[9.22 µM], UbGFP stabilizer -7.7%[9.17 µM], ALOX15 inhib 1.8%[11.4 µM] and HBB splicing 3.9%[9.22 µM].
Screening COCCCn1c(=N)c(C(=O)NCC2CCCO2)cc2c(=O)n3cccc(C)c3nc21 (stereo unspecified) returned DNA Pol III inh -14.2%, Tau filament bind 9.4%, GFP derepression 0.0%, UbGFP stabilizer 1.5%, ALOX15 inhib -6.2%, tau ThS displ inconclusive, aSyn ThS displ inconclusive and Abeta ThS displ inconclusive.
`CCN1CCN(c2nc3ccccc3nc2C(C#N)C(=O)OC2CCCCC2)CC1` (stereo unspecified) gave DNA Pol III inh 1.8%, Tau filament bind 0.794µM*, GFP derepression 0.0%, UbGFP stabilizer 1.7%, ALOX15 inhib inconclusive, HBB splicing 4.6%[57.5 µM], tau ThS displ 2.84µM*, aSyn ThS displ 1.76µM* and Abeta ThS displ 1.4µM*.
Screening Nc1ccc2nc(-c3ccc(Cl)cc3)[nH]c2c1 returned DNA Pol III inh -8.1%, Tau filament bind 7.94µM*, UbGFP stabilizer 3.3%, ALOX15 inhib -11.7%, HBB splicing -0.2%, tau ThS displ inactive, aSyn ThS displ inconclusive and Abeta ThS displ inconclusive.
For Nc1ccccc1NC(=O)c1ccccc1 the results were DNA Pol III inh 1.8%, Tau filament bind inactive, GFP derepression 1.2%, UbGFP stabilizer -0.2%, ALOX15 inhib 4.2%, HBB splicing -1.5%, tau ThS displ inactive, aSyn ThS displ inactive and Abeta ThS displ inactive.
O=C(NCc1cccnc1)[C@@H]1[C@@H](C(=O)O)[C@H]2CC[C@@H]1O2 was read as DNA Pol III inh -8.6%[11.4 µM], Tau filament bind 15.8%[11.4 µM], GFP derepression -3.4%[9.22 µM], UbGFP stabilizer -1.5%[9.17 µM], ALOX15 inhib -2.7%[11.4 µM] and HBB splicing 6.1%[9.22 µM].
For S=c1nc(-c2nc(=S)[nH]c3c2CCCCCCCCCC3)c2c([nH]1)CCCCCCCCCC2 the results were DNA Pol III inh -9.5%[11.4 µM], Tau filament bind 13.1%[11.4 µM], GFP derepression -0.8%[9.22 µM], UbGFP stabilizer -6.4%[9.17 µM], ALOX15 inhib 10.4%[11.4 µM] and HBB splicing 1.9%[9.22 µM].
